Compound activity from PubChem BioAssay.
An excerpt weighted towards active compounds, which were near 7.2% of everything screened.
VLA-4 inh = inhibition in human VLA-4 binding assay, primary screen, VLA-4 allosteric modulator project, MLPCN library, flow cytometry, VLA-4 expressing cells. Integrin alpha-4 (Homo sapiens), P13612. ligand binding flow cytometry. AID 2557, 2010. inhibition, % (about 7 µM as worked out from the volumes in the protocol). 330,000 compounds, 0.2% hits; in the data active = inhibition above about 50%
Efflux pump inh = inhibitors of Candida efflux pumps in yeast, primary screen, S. cerevisiae, Nile Red, multiplex | inhibition, % at 10 µM | 330,000 compounds, 0.44% hits | S. cerevisiae Candida pump triplex;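 active = plate passing quality check with inhibition over a set limit, or well fluorescence over plate mean plus 4 SD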;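 also: Nile Red retained in pooled yeast measured as flow cytometry median fluorescence; 0% = buffer negative control and 100% = Enniatin B positive control; higher means more Nile Red kept so more efflux inhibition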
A1 inh = caspase 3/7 activation in MEF A1-2A-BIM cells, primary screen, A1 inhibitor project, cell-based, luminescence, HTS. Caspase-Glo 3/7 luminescence, 3 h; percent of clofoctol response, vehicle zero. caspase activation, % (concentration not given with the values). 330,000 compounds, 0.066% hits. AID 2462, 2010;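 active = over half of replicate activation scores above 10%, or exactly half above 10 with the replicate mean above 10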
ALR inh = inhibitors of human ALR sulfhydryl oxidase, primary screen, biochemical, H2O2 detection, HRP-luminol luminescence, single point. FAD-linked sulfhydryl oxidase ALR (Homo sapiens), P55789. purified ALR, DTT oxidation. inhibition, % (concentration not given with the values). 290,000 compounds, 3.8% hits. AID 485317, 2010;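 active = mean replicate inhibition above about 79%, with every replicate also reaching it, limit read from the data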
Target sequence (P55789 whole entry, looked up): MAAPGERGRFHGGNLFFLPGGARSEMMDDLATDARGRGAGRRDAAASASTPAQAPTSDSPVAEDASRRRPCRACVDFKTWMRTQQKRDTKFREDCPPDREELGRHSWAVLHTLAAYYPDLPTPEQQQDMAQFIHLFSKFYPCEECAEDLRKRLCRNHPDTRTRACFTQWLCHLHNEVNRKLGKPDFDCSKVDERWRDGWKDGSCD
Mot1-301 SUMO = yeast Mot1-301 growth rescue at high temperature, primary screen, SUMOylation pathway inhibitor project, S. cerevisiae, ATP luminescence, 38.5C; S. cerevisiae Mot1-301 growth rescue; percent above DMSO median, 100 means doubled; growth rescue, % at 18.8 µM; 320,000 compounds, 1% hits; AID 2716, 2010;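 active = every valid replicate shows activation above 250% relative to neutral control wells; inactive = the rest, any valid replicate at or below 250%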;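 also: OY570 slx delta 5 strain wells were the positive control but not used for scaling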
AHR act = AHR activators, primary screen, cell-based, luminescence, luciferase reporter, human; 320,000 compounds, 2.5% hits; AHR-responsive luciferase reporter cells; activation, % at 5 µM; AID 2796, 2010; in the data active = activation above about 47%;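 also: 0% = vehicle wells and 100% = reference agonist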
Active calls of the source: *; x = not tested or not shown.

SMILES	VLA-4 inh	Efflux pump inh	A1 inh	ALR inh	Mot1-301 SUMO	AHR act
O=C(O)c1cc(O)c2c(c1)[C@@H]([C@H]1c3cc(C(=O)O)cc(O)c3C(=O)c3c(O[C@@H]4O[C@H](CO)[C@@H](O)[C@H](O)[C@H]4O)cccc31)c1cccc(OC3O[C@H](CO)[C@@H](O)[C@H](O)[C@H]3O)c1C2=O (stereo partly drawn)	57.1*	0.1	2.5	-13.5	-32.8	-3.3
CC(=O)c1sc(NC(=O)CCS(=O)(=O)c2ccc(C)cc2)nc1C	6.3	0.0	1.3	x	x	-1.6
Nn1c(=S)[nH]nc(Cc2ccc(O)cc2)c1=O	4.6	0.2	0.3	80.2*	15.5	-1.7
CCN(CC)C(=O)Cn1cc(S(=O)(=O)CC(=O)Nc2ccccc2C)c2ccccc21	-0.2	1.7	-0.3	x	0.6	-1.8
COC(=O)C1=C(C)N(C)C(C)=C(C(=O)OC)C1c1ccccn1	17.0	-0.1	0.5	2.4	-1.5	0.1
CCC(C)C(NC(=O)c1ccccc1)C(=O)Nc1ccc(S(=O)(=O)Nc2cc(C)nc(C)n2)cc1 (stereo not drawn)	2.5	0.2	x	x	x	-0.6
COc1ccc(N(CC(=O)Nc2ccc(C)c(C)c2)C2=NC3CS(=O)(=O)CC3S2)cc1 (stereo not drawn)	8.7	0.1	-0.3	41.6	156.4	-0.7
CCNC(=S)N(CCc1cccc(C)c1)Cc1cc2cc(OC)c(OC)cc2[nH]c1=O	8.1	0.2	0.3	-15.2	7.7	25.8
Cc1ccc(N(CC(=O)NC2CCCCC2)S(=O)(=O)c2c(C)noc2C)cc1	21.9	0.3	0.5	-1.7	3.1	2.7
COc1cc(NC(=O)c2cccc(F)c2)cc(OC)c1OC	10.3	0.8	0.1	37.8	3.1	63.2*
C=CCn1c(C)cc(C(=O)CSc2ccc(NC(C)=O)cc2)c1C	6.8	0.0	-0.4	97.6*	5.1	-7.2
CC(C)NS(=O)(=O)c1ccc2c(c1)NCC2	9.3	0.0	-0.1	98.7*	97.2	1.8
COc1cccc(C2c3[nH]c4ccccc4c3C[C@H]3C(=O)N(c4ccccc4C(=O)NCCCN4CCOCC4)C(=O)N23)c1 (stereo partly drawn)	42.5	0.4	0.3	98.5*	-9.7	8.1
CCSc1ccccc1-c1nc(-c2ccncc2)no1	-73.3	-0.1	-6.2	4.4	11.3	64.8*
COc1ccc(CNCC(C)NCc2ccc(OC)c(OC)c2)cc1OC (stereo not drawn)	13.7	-0.1	1.1	-6.2	0.0	-0.7
NNc1ccc(Cl)nn1	-8.1	-0.1	0.4	-2.5	3.9	68.7*
Clc1ccc(Nc2nc(-c3ccncc3)cs2)cc1	1.8	-0.2	0.0	-2.3	x	23.5
CN(C)c1ccc(C(=S)N2CCN(c3ccccc3)CC2)cc1	-3.5	0.1	-0.4	99.2*	720.4	4.3
COc1ccc(-c2nc(CSCC(=O)N3CCN(c4cccc(C)c4)C(C)C3)c(C)o2)cc1OC (stereo not drawn)	17.5	-0.1	0.1	99.3*	-11.8	1.9
Cc1cccc(N2CCN(c3ccc(N4C(=O)CCCC4=O)cc3[N+](=O)[O-])CC2)c1C	22.3	0.1	0.1	x	2.7	0.3
COc1ccccc1CNC(=O)COC(=O)CNS(=O)(=O)c1ccc(C)cc1	6.5	0.0	0.8	-0.7	17.8	5.4
COCC(=O)NNC(=O)c1ccc(OC)cc1	14.7	0.0	-0.2	-4.4	194.1	2.0
CC(C)COCC(O)CCC(=O)NNC(=S)Nc1ccccc1 (stereo not drawn)	13.4	0.0	0.0	92.9*	1.2	-1.8
CCOC(=O)CCN	36.4	0.0	0.1	9.8	6.4	1.2
O=C(O)c1cc(-c2cccnc2)nc2ccc(Br)cc12	6.1	0.0	0.2	1.9	-3.7	0.2
CCN(CC)S(=O)(=O)c1cccc(N=Nc2c(O)c3ccccc3oc2=O)c1	10.3	0.1	-1.0	9.1	-12.5	4.3
CN(C)C=NC1=NN(c2cccc(C(F)(F)F)c2)CC1	5.7	0.0	-0.3	94.6*	179.9	3.1
O=C(O)C12C[C@H]3C[C@@H](C1)CC(n1ncc(N4CCN(c5ccccc5)CC4)c(Cl)c1=O)(C3)C2	23.0	-0.1	1.1	98.2*	-0.4	-2.8
COc1cc2c(cc1OC)CN(Cc1cc(OC)c(O)c(OC)c1)CC2	7.5	0.0	0.7	0.6	x	1.8
Cc1ccc(N(C)C(=O)c2cnn(-c3ccccc3)c2C)c(C)c1	-2.3	0.0	2.1	x	-26.2	5.1
